Here are results for 14 compounds from PubChem BioAssay (NCI).

Molecules are shown by their SMILES. Compounds without any hit were thinned out: in the full panel of roughly 83,000, 20% have a hit.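 Step 1: grow cells in 96-well plates. Step 2: add test compound at a single concentration. Step 3: incubate 48 h. Step 4: record percent growth.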 Values without a mark were called inactive. The source made the active and inactive calls. How the source made its calls: active means growth percent below 10; inactive means the rest.

Among the test systems are SR leukemia; RPMI-8226 leukemia; OVCAR-8 ovarian; OVCAR-5 ovarian; OVCAR-4 ovarian; SK-OV-3 ovarian; IGROV1 ovarian; OVCAR-3 ovarian; NCI/ADR-RES ovarian.
Assay in all cases: NCI-60 one-dose screen, 48 h (100 = growth as untreated, 0 = no growth, -100 = all killed)
Holding throughout (settings): 10 µM unless noted

As to `Cc1csc(-c2nnc(Nc3ccc(Oc4ncccc4-c4ccnc(N)n4)cc3)c3ccccc23)c1`, the growth in the test with SR leukemia was 3.4% (active); with RPMI-8226 leukemia, 51.8%; in the test with OVCAR-8 ovarian, 31%; with OVCAR-5 ovarian, 51.5%; in the test with OVCAR-4 ovarian, 60.3%; with SK-OV-3 ovarian, 53%. The growth in the test on IGROV1 ovarian is 24.5%; in the test on OVCAR-3 ovarian, 56%; in the test with NCI/ADR-RES ovarian, 50%.

Take `CCN(CC)CCNC(=O)c1c(C)[nH]c(/C=C2\C(=O)Nc3ccc(F)cc32)c1C`: the growth with SR leukemia is -9.44% (active); in the test with RPMI-8226 leukemia it was -10.3% (active); with OVCAR-8 ovarian, 1.47% (active); with OVCAR-5 ovarian, 35%; with OVCAR-4 ovarian, 23.9%; in the test with SK-OV-3 ovarian, 26.9%. The growth in the test with IGROV1 ovarian is 24.6%; in the test with OVCAR-3 ovarian it was 67.9%; in the test on NCI/ADR-RES ovarian, 18.4%.

Turning to `COc1cc2ncnc(Nc3cccc(Cl)c3F)c2cc1OC(=O)N1CCN(C)C[C@H]1C`, the growth with SR leukemia is 62.6%; with RPMI-8226 leukemia it was 76.4%; with OVCAR-8 ovarian, 64.2%; in the test with OVCAR-5 ovarian it was 46.5%; in the test on OVCAR-4 ovarian it was 103%; with SK-OV-3 ovarian, -6.41% (active). Also, the growth was 16.4% in the test with IGROV1 ovarian, 69.5% in the test on OVCAR-3 ovarian and 64.3% in the test with NCI/ADR-RES ovarian.

As for `S=C(NCc1ccc2c(c1)OCO2)N1CCN(c2ncnc3c2oc2ccccc23)CC1`, the growth with SR leukemia is 14.8%; with RPMI-8226 leukemia, 21.3%; in the test on OVCAR-8 ovarian, 24.8%; with OVCAR-5 ovarian, 62.1%; in the test with OVCAR-4 ovarian it was 14.1%; in the test with SK-OV-3 ovarian, 35.6%. In addition, the growth in the test on IGROV1 ovarian is 33.4%; with OVCAR-3 ovarian, 30.9%; in the test with NCI/ADR-RES ovarian, 28.3%.

Turning to `O=C1NC(=O)C(c2cnc3ccccn23)=C1c1cn2c3c(cc(F)cc13)CN(C(=O)N1CCCCC1)CC2`, the growth in the test on SR leukemia is 10%; with RPMI-8226 leukemia, 60.8%; in the test with OVCAR-8 ovarian, 19.7%; with OVCAR-5 ovarian it was 102%; in the test with OVCAR-4 ovarian, 38.7%; with SK-OV-3 ovarian it was 39.4%. The growth with IGROV1 ovarian was 53.3%; in the test on OVCAR-3 ovarian it was 52.8%; with NCI/ADR-RES ovarian, 74.4%.

As for `C[C@@H](NC(=O)c1ncnc(N)c1Cl)c1ncc(C(=O)Nc2cc(C(F)(F)F)c(Cl)cn2)s1`, the growth with SR leukemia is 57.5%; with RPMI-8226 leukemia, 71.9%; with OVCAR-8 ovarian it was 64.5%; with OVCAR-5 ovarian, 31.3%; in the test with OVCAR-4 ovarian, 98.5%; in the test on SK-OV-3 ovarian, 93.6%. Further, the results for the growth in the test on IGROV1 ovarian, with OVCAR-3 ovarian and in the test with NCI/ADR-RES ovarian were 63.5%, 95% and 79.8%, respectively.

As for `COCC(=O)NC/C=C/c1ccc2ncnc(Nc3ccc(Oc4ccc(C)nc4)c(C)c3)c2c1`, the growth is 22.5% with SR leukemia; 50.6% with RPMI-8226 leukemia; 38.5% in the test on OVCAR-8 ovarian; 21.6% with OVCAR-5 ovarian; 40.1% with OVCAR-4 ovarian; -18.6% (active) with SK-OV-3 ovarian. Also, the figures for the growth with IGROV1 ovarian, in the test with OVCAR-3 ovarian and with NCI/ADR-RES ovarian were -8.37% (active), 63.3% and 57.1%, respectively.

As to `CCc1cnn2c(NCc3ccc[n+]([O-])c3)cc(N3CCCC[C@H]3CCO)nc12`, the growth in the test with SR leukemia is -17.3% (active); in the test with RPMI-8226 leukemia, -16.2% (active); in the test on OVCAR-8 ovarian, -6.3% (active); in the test on OVCAR-5 ovarian, 4.89% (active); in the test on OVCAR-4 ovarian, -9.21% (active); in the test with SK-OV-3 ovarian it was -17.8% (active). The growth in the test with IGROV1 ovarian was 5.6% (active); in the test with OVCAR-3 ovarian it was 12.3%; with NCI/ADR-RES ovarian, -0.875% (active).

Regarding `CNC(=O)c1cc(COc2nnc(Nc3ccc(Cl)cc3)c3ccoc23)ccn1`, the growth in the test with SR leukemia was 61.3%; in the test on RPMI-8226 leukemia, 89.9%; in the test with OVCAR-8 ovarian, 14.3%; in the test on OVCAR-5 ovarian, 23.5%; in the test on OVCAR-4 ovarian it was -38.4% (active); in the test on SK-OV-3 ovarian, -60.8% (active). Moreover, the values for the growth in the test with IGROV1 ovarian, with OVCAR-3 ovarian and in the test with NCI/ADR-RES ovarian were 24.7%, 46.6% and 15.2%, respectively.

As for `NC1=Nc2cc(OCCCN3Cc4ccccc4C3)c(OCC3CC3)cc2C12CCCC2`, the growth was -5.81% (active) with SR leukemia; 33.8% in the test with RPMI-8226 leukemia; 72% with OVCAR-8 ovarian; 83.5% in the test on OVCAR-5 ovarian; 61.3% in the test with OVCAR-4 ovarian; 70.1% with SK-OV-3 ovarian. The figures for the growth with IGROV1 ovarian, in the test with OVCAR-3 ovarian and with NCI/ADR-RES ovarian were 71.7%, 75.7% and 79%, respectively.

With `COc1cc2nccc(Oc3ccc(NC(=O)Nc4cc(C)on4)c(Cl)c3)c2cc1OC`, the growth is 4.19% (active) in the test on SR leukemia; 21% in the test on RPMI-8226 leukemia; 15.3% in the test on OVCAR-8 ovarian; 20.2% in the test with OVCAR-5 ovarian; 31.1% in the test on OVCAR-4 ovarian; -17.3% (active) in the test on SK-OV-3 ovarian. Moreover, the results for the growth in the test on IGROV1 ovarian, with OVCAR-3 ovarian and with NCI/ADR-RES ovarian were 0.0648% (active), 35.1% and 10.2%, respectively.

On to `Cc1cc(C(=O)Nc2cc(Oc3ccc4nc(NC(=O)C5CC5)cn4n3)ccc2C)n(C)n1`, for which the growth is 29.5% in the test on SR leukemia; 48.6% with RPMI-8226 leukemia; 30.2% in the test on OVCAR-8 ovarian; 11.6% with OVCAR-5 ovarian; 49% in the test on OVCAR-4 ovarian; 17.9% in the test with SK-OV-3 ovarian. Besides, the results for the growth in the test on IGROV1 ovarian, in the test with OVCAR-3 ovarian and in the test on NCI/ADR-RES ovarian were 12%, 52.8% and 60.2%, respectively.

With `NC(=O)Nc1cc(-c2cccc(F)c2)sc1C(=O)N[C@H]1CCCNC1`, the growth was -6.47% (active) with SR leukemia; 6.16% (active) with RPMI-8226 leukemia; -15.2% (active) with OVCAR-8 ovarian; 2.28% (active) in the test on OVCAR-5 ovarian; 25.5% with OVCAR-4 ovarian; -46.4% (active) with SK-OV-3 ovarian. In addition, the growth in the test with IGROV1 ovarian was -50.5% (active); in the test on OVCAR-3 ovarian it was -1.15% (active); in the test with NCI/ADR-RES ovarian, 10%.

As to `Cc1cc(-c2cc(OC(=O)c3ccccc3)ccc2Cl)cc2nnc(Nc3ccc(OCCN4CCCC4)cc3)nc12`, the growth in the test on SR leukemia is 0.433% (active); with RPMI-8226 leukemia, 74.4%; in the test with OVCAR-8 ovarian it was 68.6%; in the test on OVCAR-5 ovarian it was 81%; in the test on OVCAR-4 ovarian it was -40.5% (active); in the test on SK-OV-3 ovarian, 52.6%. Besides, the values for the growth with IGROV1 ovarian, in the test with OVCAR-3 ovarian and in the test on NCI/ADR-RES ovarian were 69.4%, 86.3% and 110%, respectively.
